Hits are enriched below; roughly 4.1% of the tested compounds scored in any of these assays.
PglD inh – blocks C. jejuni PglD acetyltransferase activity | purified PglD enzyme, DTNB colorimetric CoA detection | inhibition, % at 12.5 µM | 360,000 compounds, 0.098% hits | AID 602405; in the data active = inhibition above about 16%, passing the limit was not always enough
Env fusion inh – inhibitors of HIV Env-mediated cell fusion; HeLa-JRFL Env/CEM21 cell fusion, luciferase; inhibition, % at 12.3 µM; 360,000 compounds, 1.1% hits;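 active = mean replicate inhibition score of at least 50 and every replicate individually at or above 50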;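 note: 0% = plate neutral controls and 100% = maraviroc near 300 nM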
NSD2 inh – inhibitors of human histone methyltransferase NSD2; O96028; NSD2 peptide methylation, AlphaScreen, 120 min; inhibition, % at 12.5 µM; AID 743445; 310,000 compounds, 0.54% hits; in the data active = inhibition above about 50%
ALR H2O2 inh – human ALR oxidase inhibition via reduced H2O2; P55789; purified ALR, DTT oxidation, H2O2 HRP-luminol luminescence; inhibition, % (concentration not given with the values); 290,000 compounds, 3.8% hits; AID 485317;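 active = mean replicate inhibition above about 79%, with every replicate also reaching it, limit read from the data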
Target sequence (P55789 whole entry, looked up): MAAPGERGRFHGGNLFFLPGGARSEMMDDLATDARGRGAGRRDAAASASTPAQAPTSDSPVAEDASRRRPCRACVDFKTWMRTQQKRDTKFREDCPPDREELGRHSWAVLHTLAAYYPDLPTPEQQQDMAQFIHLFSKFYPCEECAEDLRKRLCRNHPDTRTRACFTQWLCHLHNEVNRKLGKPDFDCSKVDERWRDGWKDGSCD
F508del corr – correctors of CFTR F508del function in bronchial epithelial cells | CFBE cells, YFP halide quenching; stimulated with forskolin plus potentiator P3; % fluorescence drop versus neutral controls | activity (quench increase), % at 7.58 µM | 350,000 compounds, 0.36% hits;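 active = mean added fluorescence quench of at least 8% versus neutral control, with both replicates also reaching 8%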;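 note: cells transiently co-express mutant CFTR-F508del with the halide-sensitive YFP; corrector assay measuring rescue of mutant channel to the surface after 24 h compound exposure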
Casp6 inh – caspase-6 (human) enzyme inhibition; 350,000 compounds, 0.53% hits; purified caspase-6, Z-VEID-R110 cleavage fluorescence; P55212; inhibition, % at 12.5 µM;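 active = mean inhibition across replicates at least about 35%, with every replicate also reaching that limit, limit read from the data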;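 note: 0% = median of neutral control wells and 100% = no fluorescence left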
Target sequence (P55212 24-179 limits assumed): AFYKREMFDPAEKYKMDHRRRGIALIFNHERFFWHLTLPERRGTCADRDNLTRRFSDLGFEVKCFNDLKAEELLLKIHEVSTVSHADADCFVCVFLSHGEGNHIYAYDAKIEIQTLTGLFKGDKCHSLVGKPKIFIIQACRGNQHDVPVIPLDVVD
Target sequence (P55212 194-293 limits assumed): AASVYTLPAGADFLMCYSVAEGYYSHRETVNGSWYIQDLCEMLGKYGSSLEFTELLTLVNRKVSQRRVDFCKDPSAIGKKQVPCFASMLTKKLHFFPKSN
Starred values were filed as active, the others as inactive; ? = inconclusive; / = no result given; [ ] = another dose, or the depositor's remark.

SMILES	PglD inh	Env fusion inh	NSD2 inh	ALR H2O2 inh	F508del corr	Casp6 inh
C/C(=N/NC(=O)c1ccc(-c2ccccc2)cc1)c1cc(O)cc(O)c1	-1.1	-12.6	-0.8	98.7*	-0.8	0.9
CCOCCCNC(=O)c1ccc(-n2c(=S)[nH]c3ccccc3c2=O)cc1	1.5	0.7	-2.3	84.3*	-2.5	8.7
Nc1ccccc1C(=O)NNc1c2ccccc2nc2ccccc12	-11.6	18.4	25.4	98.2*	-3.1	0.4
COc1ccc(Nc2ncc(C(=O)N3CCN(c4ccc(F)cc4)CC3)c3ccccc23)cc1	-5.7	93.3*	2.3	-17.1	/	/
Cc1ccc(-c2nc(CS(=O)CC(=O)NCCN3CCCC3)c(C)o2)cc1 (stereo unspecified)	4.1	-20.8	/	98.8*	1.1	-11.1
O=C(Nc1ccccc1N1CCCC1)c1ccccc1F	-3.2	-5.7	-0.4	98.4*	-1.2	-2.3
CC(C)NC(=O)c1cc(-c2cccs2)nc2ccccc12	-3.3	11.2	-5.6	-17.9	1.4	0.0
CCc1c(O)nc(SCC(=O)Nc2ccccc2)n(-c2ccccc2C)c1=O	-4.0	16.1	0.8	/	-2.7	1.9
Cc1ccc(C(C(=O)NC2CCCC2)N(Cc2ccc(F)cc2)C(=O)c2snc(C(N)=O)c2N)o1 (stereo unspecified)	-7.7	64.8*	0.9	-5.0	-2.6	-1.9
Nc1ccc(Nc2ccccc2)c(Cl)c1	2.0	/	5.4	99.6*	-1.6	-2.2
Cc1ccc(NC2CCCN(C(=O)CCC(=O)c3ccccc3)C2)cc1C (stereo unspecified)	8.5	-2.5	11.0	/	-1.5	1.7
Cc1cccc(Sc2c([N+](=O)[O-])ncn2C)n1	1.3	-107.1	2.1	26.4	/	/
CC(=O)Nc1ccc(NC(=O)C(C)OC(=O)c2ccccc2NS(=O)(=O)c2cccs2)cc1 (stereo unspecified)	2.6	-4.4	-1.1	-9.1	-1.8	2.9
CCOC(=O)C1=CN(CC)S(=O)(=O)NC1c1ccc(C(F)(F)F)cc1 (stereo unspecified)	2.8	9.2	/	/	1.7	16.5
CCc1ccc(-c2nc(CS(=O)CC(=O)NCCN3CCCCCC3)c(C)o2)cc1 (stereo unspecified)	3.4	1.9	5.5	99.5*	-1.8	-93.7
CCCNC(=O)Nc1ccc2c(c1)C(=O)N(C)C[C@@H](OC)[C@H](C)CN(Cc1ccncc1)[C@@H](C)CO2	3.7	-3.1[16.7 µM]	/	/	0.1	/
O=C(Nc1ccc([N+](=O)[O-])cc1)c1ccccc1F	-5.8	-40.1	-0.6	-4.7	/	-2.8
CN(C)S(=O)(=O)c1cccc(NC(=O)CSc2nc3c(cc2C#N)C(=O)CC(C)(C)C3)c1	/	70.2*	2.0	97.9*	/	2.1
C[C@@H]1CN([C@@H](C)CO)S(=O)(=O)c2ccc(C#CC3CC3)cc2O[C@H]1CN(C)C(=O)Nc1cc(F)ccc1F	/	-4.1[16.7 µM]	/	/	5.4	/
CCNC(=O)C[C@@H]1CC[C@H](NC(=O)C2CCOCC2)[C@@H](CO)O1	-0.1	16.7[16.7 µM]	/	/	2.7	-1.7
CCC(=O)Nc1ccc2c(c1)C(=O)N(C)[C@@H]1CC[C@@H](CC(=O)NC3CCCC3)O[C@H]1CO2	0.3	-18.1[16.7 µM]	/	/	-5.4	0.9
CC(Sc1ccc2c(c1)OCCO2)C(=O)Nc1ncc(Cl)cc1Cl (stereo unspecified)	-1.9	/	0.0	99.2*	/	/
C[C@H]1CN([C@@H](C)CO)C(=O)c2cccc(NC(=O)Nc3ccc4c(c3)OCO4)c2O[C@@H]1CN(C)Cc1ccc(Cl)c(Cl)c1	/	/	/	/	-1.1	-0.5
c1cc2c(c(NCc3ccncc3)c1)CCCC2	0.5	23.2	/	98.6*	/	/
O=C(c1nc(-c2ccccc2)n(-c2ccccc2)n1)N1CCCCCC1	-0.5	-31.1	-1.1	-0.4	/	/
SMILES	PglD inh	Env fusion inh	NSD2 inh	ALR H2O2 inh	F508del corr	Casp6 inh
COc1ccccc1NC(=O)CSC1CC(=O)N(c2ccc3c(c2)OCO3)C1=O (stereo unspecified)	-3.7	-92.1	1.7	99.6*	/	/
CCOC(=O)CSc1nc2cc(C(=O)N3CCC(C(N)=O)CC3)ccc2c(=O)n1C1CCCCC1	/	8.9	1.0	96.8*	/	0.9
N=C(N)SCCc1cccc(CCSC(=N)N)c1	-1.9	/	/	97.9*	6.9	-2.4
Cc1cccc(NC(=O)CSCC(=O)Nc2cc(C(F)(F)F)ccc2N2CCOCC2)c1	5.4	68.5*	-2.3	/	1.2	-0.1
O=C(/C=C/c1ccc2c(c1)OCO2)c1ccc(F)cc1	-5.2	-45.3	/	5.5	-0.4	-1.3
S=C(NN=C(c1ccccc1)c1ccccn1)N(Cc1ccccn1)Cc1ccccn1	/	76.2*	/	/	0.6	0.5
COc1ccc(CNC(=O)C[C@@H]2C=C[C@H](NS(=O)(=O)c3cccc(OC)c3)[C@H](CO)O2)cc1	7.6	14.1[16.7 µM]	/	/	7.1	-5.3
Cc1cc(C)n(CCNC(=O)C2CCC(=O)N(Cc3ccc(Cl)cc3)C2)n1 (stereo unspecified)	-1.8	0.7	-0.8	2.5	-2.3	63.3*
CN(C)S(=O)(=O)c1cccc(-c2cn3cc(Cl)ccc3n2)c1	5.6	/	/	98.4*	/	/
CO[C@H]1CN(C)C(=O)c2cc(NC(C)=O)ccc2OC[C@H](C)N(C(=O)c2ccncc2)C[C@H]1C	-0.7	-4.2[16.7 µM]	/	/	8.4*	2.0
COC(=O)c1ccc(NC2=C(Cl)C(=O)OC2OC(=O)c2ccccc2)cc1 (stereo unspecified)	-2.6	?	7.2	97.0*	2.4	0.8
C[C@@H](NC(=O)C[C@H]1C=C[C@@H](NC(=O)Cc2ccccn2)[C@@H](CO)O1)c1ccccc1	2.8	/	/	/	-0.6	-0.9
Cc1cccc(-c2ccc([C@H]3[C@@H](CO)N4CCCCN(S(=O)(=O)c5cccs5)C[C@@H]34)cc2)c1	-1.3	/	/	/	1.7	-3.7
COc1cc(/C=C/C(=O)OC2CC3CCC2(C)C3(C)C)ccc1O (stereo unspecified)	4.4	/	/	?	-0.2	3.3
C[C@H](CO)N1C[C@H](C)[C@@H](CN(C)S(=O)(=O)c2cccs2)Oc2ccc(NC(=O)Nc3ccc4c(c3)OCO4)cc2CC1=O	0.2	15.1[16.7 µM]	/	/	-3.3	/
CCOC1=C2[C@@H](CN(S(=O)(=O)c3ccc(C)cc3)[C@H]2c2ccc(Cl)cc2)[C@H]2C(=O)N(c3ccccc3)C(=O)[C@H]2C1	-5.7	-90.0	/	/	11.1*	-1.4
CCOc1ccc(CSC(=N)N)cc1	/	1.2	-1.0	98.1*	/	-1.8
C[C@@H]1CCCCO[C@H](CN(C)Cc2ccncc2)[C@H](C)CN([C@@H](C)CO)C(=O)c2cc(NC(=O)CCCN(C)C)ccc2O1	0.2	22.5[16.7 µM]	/	/	-1.3	-3.8
COc1ccc(NC(=O)N[C@H]2CC[C@H](CCNS(=O)(=O)c3ccccc3F)O[C@@H]2CO)cc1	1.0	-10.1[16.7 µM]	/	/	0.1	-1.0
COC(=O)c1ccc(C(=O)N2CCCC(Nc3ccc(C(C)C)cc3)C2)cc1 (stereo unspecified)	2.1	1.8	15.5	98.1*	0.2	1.5
COc1ccc(/C=C/c2cc(=O)c3cc(Cl)ccc3o2)cc1	/	0.9	22.2	97.0*	/	-1.4
COC(=O)C[C@H]1CC[C@H]2[C@H](COc3ccc(NC(=O)Nc4cccc(Cl)c4)cc3C(=O)N2C)O1	0.5	1.6[16.7 µM]	/	/	-3.6	-0.7
COc1ccc(-c2nc(CN3CCC(C(=O)NC4CC4)CC3)c(C)o2)cc1OC	3.0	-0.6	-7.0	-3.8	0.6	1.3
